Source: PubChem BioAssay (NCATS)
Records with an inconclusive call do not appear. The source made the active and inactive calls. Unless noted, calls follow the shape of the full dose curve.

Assays:
[1] = qHTS for Inhibitors of the Functional Ribonucleoprotein Complex (vRNP) of Lassa (LASV) Arenavirus: LASV Primary Screen - GLuc reporter signal (AID 1347082; calls by dose curve; tested in HEK293 reporter line; also: nearly all actives have a fitted effect of over 60% in size; also: potency is read from the fitted curve at half-maximal effect; as to activity change, negative = inhibition: % is scaled to controls: 0 for no effect and ±100 for the full control effect)
[2] = qHTS for Inhibitors of the Functional Ribonucleoprotein Complex (vRNP) of Lassa (LASV) Arenavirus: Viability assay - alamar blue signal for LASV Primary Screen (AID 1347083; calls by dose curve; tested in HEK293 reporter line; also: nearly all actives have a fitted effect of over 80% in size; also: potency is read from the fitted curve at half-maximal effect)
[3] = qHTS for Inhibitors of the Functional Ribonucleoprotein Complex (vRNP) of Lymphocytic Choriomeningitis Arenaviruses (LCMV): Viability assay - alamar blue signal for LCMV Primary Screen (AID 1347085; calls by dose curve; tested in HEK293 reporter line; also: nearly all actives have a fitted effect of over 80% in size; also: potency is read from the fitted curve at half-maximal effect)
[4] = molecular target: Nucleoprotein (Lymphocytic choriomeningitis virus (strain Armstrong)) (UniProt P09992); assay: qHTS for Inhibitors of the Functional Ribonucleoprotein Complex (vRNP) of Lymphocytic Choriomeningitis Arenaviruses (LCMV): LCMV Primary Screen - GLuc reporter signal (AID 1347086); also: nearly all actives have a fitted effect of over 70% in size; also: potency is read from the fitted curve at half-maximal effect; as to activity change, negative = inhibition: % is scaled to controls: 0 for no effect and ±100 for the full control effect
[5] = Cytotoxicity counterscreen for inhibitors of SARS-CoV-2 cell entry (AID 1645845); also: nearly all actives have a fitted effect of over 50% in size
Procedure, shortened: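 After a 15 min room-temperature ATPLite 1step step, luminescence reflected ATP remaining in HEK293-ACE2 cells exposed to compound for 1 h plus 48 h at 37 C, with percent activity set by cell and no-cell controls.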

[6] = Primary qHTS to identify inhibitors of SARS-CoV-2 cell entry (AID 1645846); conditions: activity change, negative = inhibition: at 57.1 µM (top of the series) unless noted; also: nearly all actives have a fitted effect of over 45% in size
Procedure, shortened: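 HEK293 cells stably expressing human ACE2, pre-treated 1 h with compound, then infected with MLV particles pseudotyped with Wuhan-Hu-1 spike (C-terminal 19-aa truncation). Luciferase luminescence after 48 h at 37 °C, normalised to spike PP and bald PP.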

[7] = Inducers of the Endoplasmic Reticulum Stress Response (ERSR) in human glioma: Validation (AID 504836; active = well fitted curve in the direction sought with a large enough effect; an effect the other way counts as inactive or inconclusive; also: 0% is about no effect)
Procedure, shortened: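 Stably transfected U87-MG human glioma cells carrying a GRP78-based luminescent sensor were seeded at 1000 cells/well, pin-dosed with compounds and incubated 16 h. Luciferase reagent was then added, and end-point luminescence was read after 10 min at room temperature.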

[8] = molecular target: Ferritin light chain (Equus caballus) (UniProt P02791); assay: qHTS Validation Assay for Identification of Novel General Anesthetics (AID 2323; active = well fitted curve in the direction sought with a large enough effect; an effect the other way counts as inactive or inconclusive; also: % is scaled to controls: 0 for no effect and ±100 for the full control effect)
Procedure, shortened: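 Horse-spleen apoferritin (10 uM) in PBS with 50% saturated 1-aminoanthracene; compounds pin-transferred, 10 min at room temperature. Fluorescence read at 380/535 nm, normalized to free 1-AMA and 1-AMA/apoferritin values; four-parameter Hill fit.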

[9] = molecular target: RecQ-like DNA helicase BLM (Homo sapiens) (UniProt P54132); assay: qHTS Validation Assay for Inhibitors of Bloom's syndrome helicase (BLM) (AID 2364; active = well fitted curve in the direction sought with a large enough effect; an effect the other way counts as inactive or inconclusive; also: potency is read from the fitted curve at half-maximal effect)
Procedure, shortened: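 BLM 50 nM in 25 mM Tris-HCl pH 8.0, 5 mM NaCl, 2 mM MgCl2, 1 mM DTT, 0.01% Tween-20, 2.5 ug/ml poly(dI-dC); 15 min cpd preinc, RT. Start: 200 nM forked DNA + 2 mM ATP (final). TAMRA read, 2 reads 2 h apart.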

[10] = Validation screen for inhibitors of Lassa infection (AID 463096); also: % is scaled to controls: 0 for no effect and ±100 for the full control effect
[11] = molecular target: Thioredoxin reductase 1, cytoplasmic (Rattus norvegicus) (UniProt O89049); assay: qHTS Assay for Substrates of Mammalian Selenoprotein Thioredoxin Reductase 1 (TrxR1) (AID 488772; active = well fitted curve in the direction sought with a large enough effect; an effect the other way counts as inactive or inconclusive;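 also: 0% is about no effect; a drop in NADPH fluorescence below the no-compound background marks a TrxR1 substrate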)
Procedure, shortened: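 In this dual-purpose format, potential substrates are identified from the first fluorescence read after selenite addition, not from the 8-minute delta. Rat enzyme is preincubated with NADPH and then with compound at ~22 deg C.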

[12] = molecular target: M-phase phosphoprotein 8 (Homo sapiens) (UniProt Q99549); assay: qHTS Validation Assay for Inhibitors for MPP8 Chromodomain Interactions with Methylated Histone Tails (AID 488949; active = well fitted curve in the direction sought with a large enough effect; an effect the other way counts as inactive or inconclusive; also: top concentration of the series differs between compounds; % is scaled to controls: 0 for no effect and ±100 for the full control effect; nearly all actives have a fitted effect of over 55% in size)
Procedure, shortened: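 MPP8 (50 nM) was pre-bound to 50 nM biotinylated H3(1-18)K9me3 peptide in PBS pH 7.4 with 0.01% Tween-20. Compounds were then added for 30 min at room temperature, and complex disruption was read by AlphaScreen with streptavidin donor and nickel-chelate acceptor beads.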

[13] = Validation screen for small molecules that induce genotoxicity in human embryonic kidney (HEK293T) cells expressing luciferase-tagged ELG1 (AID 493106; active = well fitted curve in the direction sought with a large enough effect; an effect the other way counts as inactive or inconclusive; also: 0% is about no effect)
Procedure, shortened: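 ELG1-luciferase reporter readout (ONE-Glo, 30 min, room temperature) after 16 hr compound treatment at 37 °C of HEK293T cells at 2,000 per well. Rising luminescence flags genotoxic stress.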

[14] = molecular target: Bile acid receptor (Homo sapiens) (UniProt Q96RI1); assay: qHTS assay for small molecule agonists of farnesoid X receptor signaling (AID 588527); conditions: HEK293T FXR-UAS-bla, beta-lactamase ratio, 16 h; activation: stronger effect = higher value;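 also: 0% = vehicle basal and 100% = reference agonist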
Procedure, shortened: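 Read-out: beta-lactamase reporter fluorescence with CCF4 substrate in GeneBLAzer FXR-UAS-bla HEK293T cells, after 16 h compound exposure at 37 C. Response scaled between DMSO basal (0%) and chenodeoxycholic acid at 100 uM (100%).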

[15] = qHTS assay for small molecule agonists of the antioxidant response element (ARE) signaling pathway (AID 651741; active = well fitted activation curve with a large enough effect in the signal ratio; the % refers to the signal ratio; also: potency is read from the fitted curve at half-maximal effect)
Procedure, shortened: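 Reporter: beta-lactamase under ARE, stably in HepG2. Exposure: 16 h, 37 C, compounds delivered in DMSO by pin tool after 5 h cell preincubation. Readout: FRET substrate fluorescence after 2 h at RT.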

[16] = qHTS assay for small molecule activators of the p53 signaling pathway (AID 651743; active = well fitted activation curve with a large enough effect in the signal ratio, not every such curve was filed as active; the % refers to the signal ratio; also: potency is read from the fitted curve at half-maximal effect); conditions: HCT-116 p53RE-bla, beta-lactamase FRET ratio, 16 h; activation: stronger effect = higher value
Procedure, shortened: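 Agonist-mode quantitative HTS in HCT-116 cells carrying a p53-response-element beta-lactamase reporter; 16 h compound treatment at 37 C, then FRET substrate loading for 2 h at room temperature and fluorescence read.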

[17] = molecular target: Arylsulfatase A (Homo sapiens) (UniProt P15289); assay: qHTS screen for enhancers of Arylsulfatase A (ASA1): LOPAC Validation Assay (AID 720538; active = well fitted curve in the direction sought with a large enough effect; an effect the other way counts as inactive or inconclusive; also: 0% is about no effect)
Procedure, shortened: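 SV40-transformed fibroblasts from an MLD patient (ASA-I179S) were treated with compound for 48 h at 37 C. They were then lysed with 0.5 mM pNCS substrate (final) for 14 h at room temperature and stopped with NaOH; signal read by fluorescence (Ex 525/Em 598 nm), with increase denoting enhanced activity.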

[18] = qHTS assay for small molecule agonists of the antioxidant response element (ARE) signaling pathway measured by Nrf2-dependant transcriptional activity - cell viability counter screen (AID 720653; active = well fitted curve in the direction sought with a large enough effect in the repeat runs; an effect the other way counts as inactive or inconclusive; also: potency is read from the fitted curve at half-maximal effect); conditions: ARE-bla HepG2 viability, CellTiter-Glo ATP luminescence, 16 h; max response: stronger effect = lower value
Procedure, shortened: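 ARE-bla HepG2 cells (2,000/well) rested 5 hrs at 37C/5% CO2, then exposed to compounds in DMSO for 16 hrs. Viability was read in the same wells as intracellular ATP by luminescence, 30 min at room temperature after reagent addition.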

[19] = qHTS profiling of the MIPE4 collection as inhibitors of Plasmodium falciparum (3D7) proliferation (AID 743344; call rule not given here;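 also: scaled between DMSO vehicle wells and 0.29 µM artemisinin as full inhibition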); conditions: P. falciparum 3D7 in erythrocytes, SYBR Green DNA fluorescence, 72 h; at 28.5 µM (top of the series) unless noted
Procedure, shortened: (§1)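 Parasite DNA was quantified by SYBR Green I fluorescence (ex 485, em 535 nm) after overnight lysis in saponin/Triton buffer at room temperature. Cultures at 0.3% parasitemia and 2.5% hematocrit were first exposed to compound for 72 h at 37 C; signals were normalised to artemisinin (0.29 uM) and vehicle wells.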

[20] = qHTS profiling of the MIPE4 collection as inhibitors of Plasmodium falciparum (DD2) proliferation (AID 743345; call rule not given here); conditions: P. falciparum Dd2 in erythrocytes, SYBR Green DNA, 72 h; at 28.5 µM (top of the series) unless noted
Procedure, shortened: as §1

[21] = qHTS profiling of the MIPE4 collection as inhibitors of Plasmodium falciparum (DD2) proliferation (Rep 2) (AID 743346; call rule not given here); conditions: P. falciparum Dd2 in erythrocytes, SYBR Green DNA, 72 h; at 28.5 µM (top of the series) unless noted
Procedure, shortened: as §1

[22] = molecular target: Alpha-galactosidase (Coffea arabica) (UniProt Q42656); assay: Counterscreen for Glucocerebrosidase Inhibitors: qHTS Assay for Coffee Bean alpha-Galactosidase at pH 4.5 (AID 957; active = well fitted curve in the direction sought with a large enough effect; an effect the other way counts as inactive or inconclusive;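 also: plate controls were enzyme alone for no effect and no enzyme for full effect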)
Procedure, shortened: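 Fluorogenic qHTS at pH 4.5 (citrate buffer with Tween-20): 2 nM enzyme, 80 uM 4-MU-alpha-galactoside substrate, compound titrated 0.7 nM to 77 uM, 20 min room temperature. Glycine/NaOH stop; 4-MU read Ex 365/Em 440; Hill-equation AC50 against no-enzyme and enzyme controls.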

[23] = molecular target: Alpha-galactosidase (Coffea arabica) (UniProt Q42656); assay: Counterscreen for Glucocerebrosidase Inhibitors: qHTS Assay for Coffee Bean alpha-Galactosidase at pH 5.9 (AID 998; active = well fitted curve in the direction sought with a large enough effect; an effect the other way counts as inactive or inconclusive;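 also: plate controls were uninhibited enzyme for no effect and no-enzyme basal signal for full effect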)
Procedure, shortened: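 In 50 mM citric acid pH 5.9 with 0.005% Tween-20, coffee bean enzyme hydrolyses 80 uM 4-MU alpha-D-galactopyranoside over 20 min at RT. Activity is normalized to controls; AC50 comes from Hill-modelled concentration-response data.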

Sequence of Nucleoprotein (Lymphocytic choriomeningitis virus (strain Armstrong)) (P09992 whole entry, looked up): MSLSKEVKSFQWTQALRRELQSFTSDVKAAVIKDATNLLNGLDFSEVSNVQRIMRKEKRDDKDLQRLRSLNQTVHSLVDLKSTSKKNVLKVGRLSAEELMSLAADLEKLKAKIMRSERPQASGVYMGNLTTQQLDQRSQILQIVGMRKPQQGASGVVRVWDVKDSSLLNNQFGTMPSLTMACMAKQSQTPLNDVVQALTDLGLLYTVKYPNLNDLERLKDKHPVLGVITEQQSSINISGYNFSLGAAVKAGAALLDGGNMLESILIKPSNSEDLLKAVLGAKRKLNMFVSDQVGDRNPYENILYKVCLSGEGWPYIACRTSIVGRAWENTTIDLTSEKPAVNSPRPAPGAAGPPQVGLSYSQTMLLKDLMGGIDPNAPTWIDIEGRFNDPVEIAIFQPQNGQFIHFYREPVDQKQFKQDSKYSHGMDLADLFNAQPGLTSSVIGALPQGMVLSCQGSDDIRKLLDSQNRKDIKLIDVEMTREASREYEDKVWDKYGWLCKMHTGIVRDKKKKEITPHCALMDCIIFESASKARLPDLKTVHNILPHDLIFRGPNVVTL
Sequence of Alpha-galactosidase (Coffea arabica) (Q42656 whole entry, looked up): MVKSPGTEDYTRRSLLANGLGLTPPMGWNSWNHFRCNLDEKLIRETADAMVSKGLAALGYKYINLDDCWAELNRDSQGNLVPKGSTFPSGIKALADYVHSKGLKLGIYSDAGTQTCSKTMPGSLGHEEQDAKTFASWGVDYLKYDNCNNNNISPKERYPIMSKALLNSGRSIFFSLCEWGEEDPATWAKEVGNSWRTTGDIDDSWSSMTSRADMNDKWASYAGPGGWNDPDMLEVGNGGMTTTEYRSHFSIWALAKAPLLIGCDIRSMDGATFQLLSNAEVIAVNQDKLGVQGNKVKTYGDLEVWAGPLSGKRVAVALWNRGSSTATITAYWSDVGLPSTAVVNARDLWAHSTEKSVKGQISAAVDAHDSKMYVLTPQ
Sequence of M-phase phosphoprotein 8 (Homo sapiens) (Q99549 whole entry, looked up): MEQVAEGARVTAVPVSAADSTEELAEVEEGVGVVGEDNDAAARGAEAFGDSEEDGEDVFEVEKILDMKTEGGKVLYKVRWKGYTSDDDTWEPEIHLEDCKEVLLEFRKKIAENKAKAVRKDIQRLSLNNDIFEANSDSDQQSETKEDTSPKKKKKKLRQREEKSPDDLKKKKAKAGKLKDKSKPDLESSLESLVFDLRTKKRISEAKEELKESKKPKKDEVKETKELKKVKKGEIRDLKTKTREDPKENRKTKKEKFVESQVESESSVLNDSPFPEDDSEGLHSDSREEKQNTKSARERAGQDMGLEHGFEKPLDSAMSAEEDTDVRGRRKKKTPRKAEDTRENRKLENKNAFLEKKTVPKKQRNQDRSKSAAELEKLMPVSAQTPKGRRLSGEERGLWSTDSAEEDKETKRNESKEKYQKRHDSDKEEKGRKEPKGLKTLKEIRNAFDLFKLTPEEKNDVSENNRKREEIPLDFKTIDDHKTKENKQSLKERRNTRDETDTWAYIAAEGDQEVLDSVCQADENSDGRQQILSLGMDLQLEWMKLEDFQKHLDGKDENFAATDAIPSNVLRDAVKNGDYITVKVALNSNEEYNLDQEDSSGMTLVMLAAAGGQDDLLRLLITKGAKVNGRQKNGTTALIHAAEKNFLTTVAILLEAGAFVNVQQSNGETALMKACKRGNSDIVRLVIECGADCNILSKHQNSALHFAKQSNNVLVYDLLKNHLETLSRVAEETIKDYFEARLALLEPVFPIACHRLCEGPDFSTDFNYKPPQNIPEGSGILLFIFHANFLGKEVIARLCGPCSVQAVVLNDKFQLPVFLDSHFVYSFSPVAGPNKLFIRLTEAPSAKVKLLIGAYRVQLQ
Sequence of RecQ-like DNA helicase BLM (Homo sapiens) (P54132 whole entry, looked up): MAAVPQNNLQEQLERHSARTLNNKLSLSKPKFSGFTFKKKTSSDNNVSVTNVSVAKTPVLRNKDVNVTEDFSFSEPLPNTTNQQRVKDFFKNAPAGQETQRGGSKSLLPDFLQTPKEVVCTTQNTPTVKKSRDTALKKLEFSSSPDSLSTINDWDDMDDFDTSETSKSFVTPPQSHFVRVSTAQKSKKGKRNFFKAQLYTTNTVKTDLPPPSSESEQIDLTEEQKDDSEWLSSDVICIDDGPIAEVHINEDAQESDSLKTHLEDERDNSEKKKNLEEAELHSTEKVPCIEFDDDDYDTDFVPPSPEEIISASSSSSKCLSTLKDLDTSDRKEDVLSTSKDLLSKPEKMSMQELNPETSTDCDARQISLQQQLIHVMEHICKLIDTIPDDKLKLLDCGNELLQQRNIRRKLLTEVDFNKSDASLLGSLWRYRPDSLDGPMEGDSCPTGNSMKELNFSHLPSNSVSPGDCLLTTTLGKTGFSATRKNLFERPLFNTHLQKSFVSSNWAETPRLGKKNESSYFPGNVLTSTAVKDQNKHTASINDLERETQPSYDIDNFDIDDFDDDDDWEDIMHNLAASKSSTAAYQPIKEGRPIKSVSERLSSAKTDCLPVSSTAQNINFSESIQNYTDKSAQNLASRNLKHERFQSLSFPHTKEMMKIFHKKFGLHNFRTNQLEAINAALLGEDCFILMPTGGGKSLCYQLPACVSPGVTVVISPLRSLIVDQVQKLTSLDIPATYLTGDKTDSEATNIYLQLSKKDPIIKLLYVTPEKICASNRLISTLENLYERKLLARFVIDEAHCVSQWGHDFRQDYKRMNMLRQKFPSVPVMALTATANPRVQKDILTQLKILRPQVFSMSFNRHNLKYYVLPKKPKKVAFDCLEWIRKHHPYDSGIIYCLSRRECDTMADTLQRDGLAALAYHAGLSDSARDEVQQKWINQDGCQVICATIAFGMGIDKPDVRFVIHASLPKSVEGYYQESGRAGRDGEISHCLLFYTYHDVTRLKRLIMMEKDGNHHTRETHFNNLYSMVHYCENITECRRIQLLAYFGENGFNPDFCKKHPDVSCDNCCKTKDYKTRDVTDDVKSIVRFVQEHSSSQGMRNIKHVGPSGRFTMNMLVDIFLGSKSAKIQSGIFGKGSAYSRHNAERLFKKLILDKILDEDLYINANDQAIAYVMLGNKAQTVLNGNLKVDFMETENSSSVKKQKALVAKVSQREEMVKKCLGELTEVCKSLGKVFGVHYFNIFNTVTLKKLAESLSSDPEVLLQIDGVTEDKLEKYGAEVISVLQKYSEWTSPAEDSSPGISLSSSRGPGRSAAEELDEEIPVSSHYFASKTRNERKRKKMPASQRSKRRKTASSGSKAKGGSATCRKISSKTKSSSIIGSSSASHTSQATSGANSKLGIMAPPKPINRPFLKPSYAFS
Sequence of Ferritin light chain (Equus caballus) (P02791 2-175 limits assumed): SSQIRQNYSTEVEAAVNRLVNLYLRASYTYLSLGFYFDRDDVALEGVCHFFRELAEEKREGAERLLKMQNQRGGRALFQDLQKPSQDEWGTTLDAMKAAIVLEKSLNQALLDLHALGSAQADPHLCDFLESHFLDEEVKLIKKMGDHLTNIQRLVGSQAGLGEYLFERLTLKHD
Sequence of Thioredoxin reductase 1, cytoplasmic (Rattus norvegicus) (O89049 whole entry, looked up): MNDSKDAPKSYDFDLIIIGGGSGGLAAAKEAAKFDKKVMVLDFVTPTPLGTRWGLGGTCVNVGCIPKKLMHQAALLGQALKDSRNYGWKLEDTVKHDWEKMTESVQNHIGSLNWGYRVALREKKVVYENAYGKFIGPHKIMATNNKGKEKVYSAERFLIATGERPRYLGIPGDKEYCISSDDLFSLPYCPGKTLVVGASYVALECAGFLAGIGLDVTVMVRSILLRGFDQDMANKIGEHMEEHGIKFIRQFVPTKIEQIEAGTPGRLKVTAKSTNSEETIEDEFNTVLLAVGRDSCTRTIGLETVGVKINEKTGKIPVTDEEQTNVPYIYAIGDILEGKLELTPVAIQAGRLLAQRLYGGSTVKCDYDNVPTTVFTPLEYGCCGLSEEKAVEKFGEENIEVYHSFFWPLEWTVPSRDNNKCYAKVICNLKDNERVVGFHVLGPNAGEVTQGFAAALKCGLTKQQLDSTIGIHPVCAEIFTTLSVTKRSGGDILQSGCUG
Sequence of Bile acid receptor (Homo sapiens) (Q96RI1 whole entry, looked up): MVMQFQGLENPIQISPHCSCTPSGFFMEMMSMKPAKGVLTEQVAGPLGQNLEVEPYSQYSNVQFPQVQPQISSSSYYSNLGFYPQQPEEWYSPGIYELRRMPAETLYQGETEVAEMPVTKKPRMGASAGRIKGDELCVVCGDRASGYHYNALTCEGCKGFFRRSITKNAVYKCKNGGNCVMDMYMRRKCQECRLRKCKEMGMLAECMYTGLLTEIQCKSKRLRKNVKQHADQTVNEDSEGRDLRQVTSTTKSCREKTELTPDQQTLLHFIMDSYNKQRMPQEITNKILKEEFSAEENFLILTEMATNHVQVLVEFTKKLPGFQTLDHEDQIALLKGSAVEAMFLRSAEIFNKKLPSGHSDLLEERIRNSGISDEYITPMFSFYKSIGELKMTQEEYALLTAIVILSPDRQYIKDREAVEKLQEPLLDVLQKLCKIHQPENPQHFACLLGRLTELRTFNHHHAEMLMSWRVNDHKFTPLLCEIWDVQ
Sequence of Arylsulfatase A (Homo sapiens) (P15289 whole entry, looked up): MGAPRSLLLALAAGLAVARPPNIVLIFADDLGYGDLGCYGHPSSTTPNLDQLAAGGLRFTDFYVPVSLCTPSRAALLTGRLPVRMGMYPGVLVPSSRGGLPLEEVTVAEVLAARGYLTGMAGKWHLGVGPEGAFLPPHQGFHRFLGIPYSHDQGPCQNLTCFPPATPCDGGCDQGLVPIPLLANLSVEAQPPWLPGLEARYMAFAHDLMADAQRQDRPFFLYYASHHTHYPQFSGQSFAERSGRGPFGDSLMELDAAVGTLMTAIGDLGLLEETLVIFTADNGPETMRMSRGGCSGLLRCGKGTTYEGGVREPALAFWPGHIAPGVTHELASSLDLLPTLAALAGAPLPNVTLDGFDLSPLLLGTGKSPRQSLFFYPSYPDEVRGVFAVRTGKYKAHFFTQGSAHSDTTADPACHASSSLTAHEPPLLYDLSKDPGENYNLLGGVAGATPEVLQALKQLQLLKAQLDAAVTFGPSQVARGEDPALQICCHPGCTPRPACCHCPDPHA

O=C(NC[C@H](O)CO)c1ccncc1Nc1ccc(I)cc1F
inactive: Potency [1] | Potency [2] | Potency [3] | Potency [4] | Potency [5] | Potency [6]

C[C@H](NC(=O)Cc1cc(F)cc(F)c1)C(=O)N[C@H](C(=O)OC(C)(C)C)c1ccccc1
inactive: Potency [1] | Potency [2] | Potency [3] | Potency [4] | Potency [5]
-33%: activity change, negative = inhibition [6]

O=C(Nc1nc2ccccc2n1CCN1CCOCC1)c1cccc([N+](=O)[O-])c1
inactive: outcome [7] | Potency [1] | Potency [2] | Potency [3] | Potency [4] | Potency [5]
-0.348%: activity change, negative = inhibition [6]

Nc1nc(N)c2nc(CNc3ccc(C(=O)NC(CCC(=O)O)C(=O)O)cc3)cnc2n1 (stereo unspecified)
active: Potency [9] 20000 nM | Potency [15] 77 nM | Potency [16] 100 nM | Potency [18] 12.6 nM
inactive: outcome [8] | Potency [10] | outcome [11] | Potency [12] | outcome [13] | outcome [7] | activation [14] 1.76% | Potency [17] | Potency [1] | Potency [2] | Potency [3] | Potency [4] | Potency [5] | Potency [6]

NC(=O)Nc1sc(-c2ccc(F)cc2)cc1C(N)=O
active: Potency [1] 432 nM | Potency [2] 273 nM | Potency [3] 137 nM | Potency [4] 273 nM
-30.6%: activity change, negative = inhibition [6]

COC1CCC(N(C(=O)C2CCC(C)CC2)c2cc(C3=CCCCC3)sc2C(=O)O)CC1 (stereo unspecified)
31.6%: parasite growth, % of DMSO control [19]
44.7%: parasite growth, % of control (lower = inhibition) [21]
61.5%: parasite growth remaining, % of DMSO control (lower = more inhibition) [20]
1.37%: activity change, negative = inhibition [6]
inactive: Potency [1] | Potency [2] | Potency [3] | Potency [4] | Potency [5]

CCOC(=O)C1=C(O)C(=O)N(Cc2ccccc2)C1
inactive: Potency [1] | Potency [2] | Potency [3] | Potency [4] | Potency [5] | Potency [6]

CC(C)N(CCC(=O)c1ccc2ccccc2c1)Cc1ccccc1
inactive: outcome [22] | outcome [23] | outcome [7] | Potency [1] | Potency [2] | Potency [3] | Potency [4] | Potency [5]

COc1ccc(CCC(=O)Nc2nc3ccc(Cl)cc3s2)cc1OC
46.1%: parasite growth, % of control (lower = inhibition) [21]
66.5%: parasite growth remaining, % of DMSO control (lower = more inhibition) [20]
inactive: Potency [1] | Potency [2] | Potency [3] | Potency [4] | Potency [5]

CCCNC(=O)Nc1ccc(Oc2ncnc3cc(OC)c(OC)cc23)cc1Cl
61.5%: parasite growth remaining, % of DMSO control (lower = more inhibition) [20]
inactive: Potency [1] | Potency [2] | Potency [3] | Potency [4] | Potency [5]
-16.7%: activity change, negative = inhibition [6]
30.3%: parasite growth, % of control (lower = inhibition) [21]
38.8%: parasite growth, % of DMSO control [19]
